# Reference: PubChem BioAssay
# Active and inactive are the calls of the source. Unless noted, the rule behind the calls is not given here.
# Key:
# [1] = HepG2 liver cancer cell viability effects, profiling panel, resazurin fluorescence, 24 h, PK04 Diversity Set (AID 1172); conditions: higher = more signal
# [2] = basal S. cerevisiae growth modulation, no modifier, primary screen, OD600, strain BY4716, 24 h, basal condition (AID 1173); conditions: OD600, 24 h, higher = more signal, called active from +8 up or from −8 down
# [3] = MM1S myeloma cell viability, profiling panel, resazurin fluorescence, basal, 24 h, PK04 Diversity Set (AID 1174); conditions: higher = more signal, called active from +8 up or from −8 down;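 note: MM1S multiple myeloma cell line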
# [4] = target: Dihydroorotate dehydrogenase (quinone), mitochondrial (Plasmodium falciparum (isolate 3D7)) (UniProt Q08210); experiment: PfDHODH enzyme inhibitors, primary screen, biochemical, C-terminal His tag, absorbance 600 nm (AID 1175); conditions: DCIP absorbance 600 nm, higher = more signal, called active from +8 up or from −8 down;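 note: recombinant parasite enzyme with a five histidine tag at its C terminus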
# [5] = P. aeruginosa biofilm formation inhibitors, primary screen, strain PAO1, LB-PBS medium, absorbance 600 nm (AID 1176); conditions: P. aeruginosa PAO1 growth/biofilm, A600, 12 h; higher = more signal
# [6] = S. cerevisiae RM11-1a growth modifiers, primary screen, strain RM11-1a, OD600, basal, 24 h (AID 1177); conditions: OD600, 24 h, higher = more signal, called active from +8 up or from −8 down;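 note: cultures grown under basal conditions with no added stressor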
# [7] = E. coli acrAB mutant growth effects, primary screen, E. coli filamentation inducers, strain DRC39, OD650, 24 h (AID 1178); conditions: higher = more signal, called active from +8 up or from −8 down;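 note: growth measured as culture turbidity by optical density at 650 nm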
# [8] = E. coli acrAB mutant growth effects, primary screen, E. coli filamentation inducers, strain DRC39, OD650, 48 h (AID 1179);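 note: screen aims at cell division blockers that make cells filament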; conditions: E. coli DRC39 delta-acrAB growth, higher = more signal, called active from +8 up or from −8 down
# [9] = RPMI8226 myeloma cell viability, profiling panel, resazurin fluorescence, basal, 24 h, PK04 Diversity Set (AID 1180); conditions: higher = more signal;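 note: RPMI8826 multiple myeloma cell line at 5000 cells per well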
# [10] = target: E3 ubiquitin-protein ligase XIAP (Homo sapiens) (UniProt P98170); experiment: XIAP binders, primary screen, biophysical, small-molecule microarray, fluorescence 635 nm (AID 1181); conditions: small-molecule microarray binding, higher = more signal;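 note: score merges 667 nm emission and signal to noise over triplicate slides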
# [11] = system: XIP peptide (Xip251-270) binding; experiment: small-molecule binders of XIP peptide, primary screen, biochemical, small-molecule microarray, fluorescence 635/667 nm, 0.1 µg/mL protein (AID 1182); conditions: fluorescent protein binding, 635 nm, higher = more signal, called active from +8 up or from −8 down
# [12] = system: XIP peptide (Xip251-270); experiment: small-molecule binders of XIP peptide, primary screen, biochemical, small-molecule microarray, fluorescence 635/667 nm, 0.5 µg/mL protein (AID 1183); conditions: small-molecule microarray binding, fluorescence 635 nm; higher = more signal
# [13] = Plasmodium falciparum growth inhibition, primary screen, strain 3D7, DAPI fluorescence, 100 nL (AID 1184);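 note: parasites grown inside human red blood cells in medium with human serum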; conditions: P. falciparum 3D7 growth, 3 d, higher = more signal
# [14] = target: Homeobox protein Hox-A13 (Mus musculus) (UniProt Q62424); experiment: inhibitors of HoxA13-DNA binding, primary screen, biochemical, fluorescence polarization, labeled oligonucleotide (AID 1185); conditions: 15 min, higher = more signal, called active from +8 up or from −8 down
# [15] = inhibitors of hydroxyurea-induced Chk1 phosphorylation, primary screen, imaging, HeLa, phospho-Chk1 antibody, percent positive cells (AID 1186); conditions: hydroxyurea-induced phospho-Chk1 immunofluorescence imaging, higher = more signal
# [16] = inhibitors of hydroxyurea-induced Chk1 phosphorylation, primary screen, imaging, HeLa, phospho-Chk1 nuclear intensity (AID 1187); conditions: hydroxyurea-induced phospho-Chk1 immunofluorescence imaging, higher = more signal
# E3 ubiquitin-protein ligase XIAP (Homo sapiens), sequence (P98170 whole entry, looked up): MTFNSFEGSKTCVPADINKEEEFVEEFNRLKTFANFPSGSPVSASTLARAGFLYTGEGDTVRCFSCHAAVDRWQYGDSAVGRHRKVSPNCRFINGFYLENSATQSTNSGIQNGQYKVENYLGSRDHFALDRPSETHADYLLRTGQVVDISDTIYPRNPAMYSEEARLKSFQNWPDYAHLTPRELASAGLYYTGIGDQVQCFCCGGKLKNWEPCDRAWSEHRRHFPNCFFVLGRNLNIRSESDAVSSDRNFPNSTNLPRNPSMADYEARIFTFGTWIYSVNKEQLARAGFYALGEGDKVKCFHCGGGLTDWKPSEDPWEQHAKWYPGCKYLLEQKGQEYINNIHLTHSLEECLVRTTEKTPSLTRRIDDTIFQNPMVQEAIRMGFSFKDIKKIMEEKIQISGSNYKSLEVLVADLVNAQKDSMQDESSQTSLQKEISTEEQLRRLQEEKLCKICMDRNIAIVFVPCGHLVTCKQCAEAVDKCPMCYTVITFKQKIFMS
# Homeobox protein Hox-A13 (Mus musculus), sequence (Q62424 whole entry, looked up): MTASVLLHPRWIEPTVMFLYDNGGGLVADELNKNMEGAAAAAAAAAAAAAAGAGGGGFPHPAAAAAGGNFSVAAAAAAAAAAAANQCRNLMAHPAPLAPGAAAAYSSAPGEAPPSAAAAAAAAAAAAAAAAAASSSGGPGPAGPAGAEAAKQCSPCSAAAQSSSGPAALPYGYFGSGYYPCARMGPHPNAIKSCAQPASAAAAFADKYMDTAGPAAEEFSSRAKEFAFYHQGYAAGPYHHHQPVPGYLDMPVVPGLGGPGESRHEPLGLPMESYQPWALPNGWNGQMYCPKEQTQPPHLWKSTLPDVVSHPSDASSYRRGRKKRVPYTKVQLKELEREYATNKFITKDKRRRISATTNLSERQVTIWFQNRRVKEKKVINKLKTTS
# Dihydroorotate dehydrogenase (quinone), mitochondrial (Plasmodium falciparum (isolate 3D7)), sequence (Q08210 whole entry, looked up): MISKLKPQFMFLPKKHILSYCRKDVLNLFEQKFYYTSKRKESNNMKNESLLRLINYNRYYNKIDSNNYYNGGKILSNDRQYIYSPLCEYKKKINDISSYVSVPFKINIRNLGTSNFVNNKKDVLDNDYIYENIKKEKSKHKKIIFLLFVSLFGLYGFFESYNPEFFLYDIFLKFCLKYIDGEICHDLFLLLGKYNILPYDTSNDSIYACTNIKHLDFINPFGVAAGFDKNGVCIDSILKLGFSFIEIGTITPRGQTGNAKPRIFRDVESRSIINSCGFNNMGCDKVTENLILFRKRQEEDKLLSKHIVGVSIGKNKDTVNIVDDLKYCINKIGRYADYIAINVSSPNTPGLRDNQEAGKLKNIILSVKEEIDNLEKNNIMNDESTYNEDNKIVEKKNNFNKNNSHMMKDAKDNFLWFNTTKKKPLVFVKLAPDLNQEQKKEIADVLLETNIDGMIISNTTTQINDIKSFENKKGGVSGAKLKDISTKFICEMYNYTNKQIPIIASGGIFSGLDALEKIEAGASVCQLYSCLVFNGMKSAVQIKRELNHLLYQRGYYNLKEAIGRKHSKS
Compound,z-score [1],z-score [2],z-score [3],composite z-score [4],z-score [5],z-score [6],z-score [7],z-score [8],z-score [9],composite z-score [10],composite z-score [11],composite z-score [12],z-score [13],z-score [14],z-score [15],z-score [16]
C[C@]1(C(=O)O)c2ccccc2C(=O)N(Cc2cc(F)cc(C(F)(F)F)c2)[C@H]1c1ccc(CO)cc1,0.646,-1.43 (inactive),0.449 (inactive),-0.215 (inactive),1.01 (inactive),-1.33 (inactive),0.434 (inactive),-0.808 (inactive),1.4,-0.167,0.342 (inactive),0.778,0.832,-1.83 (inactive),0.117 (inactive),0.239 (inactive)
COCCOC(=O)N1C(=O)[C@@]2(c3cc(C#CCNC(N)=O)ccc31)[C@H](C(=O)Nc1nc3ccccc3s1)[C@H]1C(=O)O[C@H](c3ccccc3)[C@H](c3ccccc3)N1[C@@H]2c1ccccc1OCCO,0.0277,0.21 (inactive),-0.482 (inactive),-0.845 (inactive),3.44 (inactive),2.32 (inactive),0.405 (inactive),1.14 (inactive),-1.01,-0.155,0.278 (inactive),0.634,-1.78,2.01 (inactive),-0.339 (inactive),-0.644 (inactive)
O=C(NC1CC1)[C@@H]1c2ccccc2C(=O)N(CC23CC4CC(CC(C4)C2)C3)[C@H]1c1ccc(CO)cc1,0.658,-0.498 (inactive),0.74 (inactive),-0.329 (inactive),0.338 (inactive),0.123 (inactive),-0.0508 (inactive),-0.428 (inactive),1.07,0.141,0.383 (inactive),0.686,-2.22,-5.05 (inactive),-0.0001 (inactive),0.169 (inactive)
Cc1ccc(S[C@]2(C(=O)NC(C)C)CC(=O)N(C3CCCCC3)[C@@H]2c2ccc(CO)cc2I)cc1,0.748,0.27 (inactive),-0.611 (inactive),0.62 (inactive),0.462 (inactive),1.16 (inactive),0.384 (inactive),-0.138 (inactive),-2.01,-0.0559,0.814 (inactive),0.864,-1.31,-4.43 (inactive),0.243 (inactive),0.202 (inactive)
CCOC(=O)C1=C[C@@H](C(C)(C)C)N(S(=O)(=O)c2ccc(C)cc2)[C@H]1c1ccc(C#N)cc1,-0.718,2.25 (inactive),-0.153 (inactive),-0.158 (inactive),0.16 (inactive),1.56 (inactive),-0.264 (inactive),-0.361 (inactive),-1.22,-0.0559,-0.331 (inactive),0.662,-1.82,-0.543 (inactive),0.892 (inactive),1.21 (inactive)
COC(=O)[C@]1(Cc2ccccc2)N=C(c2ccc(OCCCO)cc2)O[C@@H]1c1ccccc1CN=[N+]=[N-],-4.19,-0.813 (inactive),-8.88 (active),1.94 (inactive),1.84 (inactive),2.72 (inactive),1.28 (inactive),-0.88 (inactive),-7.14,0.0159,0.506 (inactive),0.753,-2.47,-1.89 (inactive),-0.623 (inactive),-0.631 (inactive)
COC(=O)c1cccc([C@H]2OC(=CC(=O)OC(C)C)C[C@@H](c3cccc(C(=O)OC)c3)O2)c1,-0.674,-2.43 (inactive),-0.799 (inactive),-0.351 (inactive),0.188 (inactive),-0.258 (inactive),-0.435 (inactive),-0.0196 (inactive),0.0732,0.378,0.308 (inactive),0.713,-0.832,-4.13 (inactive),-0.504 (inactive),-1.39 (inactive)
COc1cc(C(O)C2C=CC3C(=O)N(c4ccccc4)C(=O)C3N2Nc2ccccc2F)cc(OC)c1OC (centres undefined),-0.514,0.886 (inactive),-0.565 (inactive),0.0998 (inactive),0.437 (inactive),0.881 (inactive),-0.631 (inactive),-0.765 (inactive),-0.17,0.081,0.283 (inactive),0.737,-0.267,-4.84 (inactive),0.409 (inactive),-0.477 (inactive)
COC(=O)[C@@]1(Cc2ccc(OC)cc2)[C@H]2c3cc(C(=O)N4CCCC4)n(Cc4ccc(Cl)c(C(F)(F)F)c4)c3C[C@H]2CN1C(=O)c1ccccc1,0.27,0.681 (inactive),-0.267 (inactive),-0.902 (inactive),0.135 (inactive),0.276 (inactive),-0.88 (inactive),0.404 (inactive),-0.859,-0.064,0.151 (inactive),0.45,-1.37,0.806 (inactive),-0.842 (inactive),-0.559 (inactive)
